Experimental data: PubChem BioAssay AID602478 (National Center for Advancing Translational Sciences (NCATS), 2012)
Inconclusive results are not listed. Values without a mark were called inactive. Calls of active or inactive are those of the source. Calls come from the whole dose curve; as a rule, active = well fitted activation curve with a large enough effect; inconclusive = small, poorly fitted or top-dose-only effect; inactive = flat fitted curve, though single readings scatter.

These compounds were tested against Luciferin 4-monooxygenase (Photinus pyralis) (UniProt P08659) (assay: FLuc inhibitory activity for the follow-up compounds in a cell-based translational read-through assay (72 hour incubation)). Details: GripTite 293 FLucUGA read-through, luminescence; series mostly up to 38.3 µM; activation (luciferase signal increase): at the top concentration.
Luciferin 4-monooxygenase (Photinus pyralis), sequence (P08659 whole entry, looked up): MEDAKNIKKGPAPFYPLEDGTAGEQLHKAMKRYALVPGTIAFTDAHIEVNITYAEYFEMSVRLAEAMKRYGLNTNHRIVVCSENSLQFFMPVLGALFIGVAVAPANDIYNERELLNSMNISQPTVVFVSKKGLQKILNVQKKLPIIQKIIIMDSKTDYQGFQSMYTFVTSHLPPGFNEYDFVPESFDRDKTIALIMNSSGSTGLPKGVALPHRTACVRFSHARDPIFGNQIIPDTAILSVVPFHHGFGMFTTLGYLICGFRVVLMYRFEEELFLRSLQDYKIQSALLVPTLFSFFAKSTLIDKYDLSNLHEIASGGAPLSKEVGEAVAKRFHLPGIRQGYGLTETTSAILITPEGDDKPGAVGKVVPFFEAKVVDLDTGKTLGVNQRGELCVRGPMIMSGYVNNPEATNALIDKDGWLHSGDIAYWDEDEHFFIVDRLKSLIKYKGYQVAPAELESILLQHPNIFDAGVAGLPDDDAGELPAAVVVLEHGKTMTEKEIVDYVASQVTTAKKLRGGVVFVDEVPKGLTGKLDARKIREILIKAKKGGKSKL
Description: NCGC Assay Overview: Firefly (Photinus pyralis) luciferase is one of the most commonly used transcriptional reporters. It is considered one of the more dynamically responsive reporters - that is, responsive to changes in reporter transcription - as it requires no post-translational modifications and is enzymatically active directly after protein synthesis (Wood, 1998). With no endogenous expression in mammalian cells and without the requirement of external excitation, it offers very little background signal, thus generally providing excellent signal to background for most assays. Previous profiling work to determine the prevalence of compounds that affect FLuc enzymatic activity (PubChem AID 411) identified that ~3% of the MLSMR library (then at ~72K) inhibited FLuc (Auld et al., 2008). […] Of the compounds identified in this profile that inhibited FLuc, 151 compounds were selected for further analysis, in an effort to better understand their mode of inhibiting FLuc. The assay described here was to determine the activity of the compounds in a cell-based firefly luciferase reporter gene assay originally designed to identify compounds that enchanced translational read-through of a FLuc cDNA that contained a premature stop codon (Auld et al., 2009; Auld et al., 2010). Compounds that enhance translational read-through or compounds that stabilize FLuc intracellularly are identified as active compounds in the assay.
NCGC Assay Protocol Summary: Reagents: Transient transfection of FlucUGA construct: TransFast Transfection Reagent (Promega #E2431); FLucUGA construct (refer to Auld et al., 2009) #GripTite 293 MSR Cell Line (Invitrogen #R795-07) #Complete growth media: DMEM (Invitrogen #11965), 10% HIFBS, 0.1mM MEM NEAA, 5mL/L pen-strep (of 5000U/mL stock), 600ug/mL Geneticin #Assay media: DMEM without phenol red (Invitrogen #21063), 5% charcoal-stripped HIFBS (Hyclone #SH30071.03), 0.1mM MEM NEAA In-house detection reagent: 300mM Tris-HCl, 300mM Trizma base, 300mM MgCl, 1% Triton-X100, 5mM DTT, 500uM Coenzyme A trilithium salt (Sigma #C3019),450uM ATP (Sigma #A7699), 1mM D-luciferin sodium salt monohydrate (Biosynth #L8240) Control compounds used were two known firefly luciferase inhibitors (3-(5-(3-chlorophenyl)-1,2,4-oxadiazol-3-yl)benzoic acid and 5-(2-fluorophenyl)-3-phenyl-1,2,4-oxadiazole), and DMSO. Assay Summary: Transient transfection of FlucUGA construct: Day 1: GripTite cells were plated in T175 flasks at a density of 1.75 x 10^7 cells/T175 flask in complete growth media without Geneticin and allowed to grow ON in a 37 degrees Celsius incubator. Day 2: Cells in T175 flask were transfected - with 10ug of DNA and 30uL Transfast in 12mL complete growth media without serum and without Geneticin for 4 hours at 37 degrees Celsius. After incubation, cells were trypsinized, spun down, and resuspended to a concentration of 3.3 x 10^5 cells/mL in assay media. 6uL of cells in assay buffer were dispensed at 2000cells/well (3.3 x 10^5 cells/mL) into Greiner solid-white TC-treated 1536-well plates using a Multidrop Combi (Thermo Fisher Scientific). Plates were incubated for one hour at 37 degree Celsius, 95% humidity, 5% CO2. These assay plates were then treated with 23nL of compound or DMSO using a Kalypsys pin tool, which allows for delivery of a 12-point titration of each compound to the assay plate, with a final compound concentration ranging from approximately ~38uM to 0.2nM. Assay plates were then incubated for 72 hours. After incubation, plates were washed three times with DPBS (7uL/well). After the third wash, 6uL of DPBS was added to each well. 3uL of 3X luciferase detection reagent was then added to each well using a flying reagent dispenser (FRD). After a 15 minute incubation to allow for cell lysis, luciferase activity was measured using a ViewLux CCD imager (PerkinElmer), with an average exposure time of 2-12 seconds.
In the case of `CCc1noc(C)c1C(=O)Nc1nc2ccc(OC)cc2s1`, the “activation (luciferase signal increase)” value is reported as 2.59%.
For `O=C(O)c1cccc(NC(=O)c2cccc(NC(=O)C3CCCO3)c2)c1` (stereo not given), the “activation (luciferase signal increase)” value was 7.52%.
In the case of `COc1ccc(Br)cc1C(=O)Nc1ccc(C(=O)O)cc1`, the “activation (luciferase signal increase)” value is reported as 6.32%.
With `Cc1ccc2sc(-c3ccc(N)cc3)nc2c1` the Potency was 0.356 µM (active).
In the case of `CCOc1ccc(C(=O)Nc2ccccc2C(=O)O)cc1`, the Potency is reported as 14.2 µM (active).
With `COc1cccc(-c2nc3ccccc3s2)c1` the Potency was 3.56 µM (active).
With `Cc1ccc(C(=O)O/N=C(\N)c2ccccn2)c(Cl)c1` the Potency was 1.26 µM (active).
For `COc1ccc(NS(=O)(=O)c2cccc(C(=O)Nc3ccccc3C(=O)O)c2)cc1`, the “activation (luciferase signal increase)” value was 1.98%.
In the case of `COc1ccc2nc(NC(=O)c3ccc(S(=O)(=O)N4CCCC(C)C4)cc3)sc2c1` (stereo not given), the “activation (luciferase signal increase)” value is reported as 3.44%.
In the case of `O=C(Nc1ccccc1C(=O)O)c1cccc(NC(=O)c2ccccc2Br)c1`, the “activation (luciferase signal increase)” value is reported as 6.23%.
For `Cc1cccc(C(=O)Nc2ccccc2C(=O)Nc2ccc(C(=O)O)cc2)c1`, the “activation (luciferase signal increase)” value was 4.31%.
With `Cc1ccc(C(=O)Nc2ccc(C(=O)O)cc2)cc1S(=O)(=O)Nc1ccccc1` the “activation (luciferase signal increase)” value was 1.36%.
With `COc1ccccc1C(=O)Nc1ccc(C(=O)Nc2ccccc2C(=O)O)cc1` the “activation (luciferase signal increase)” value was 2.81%.
With `COc1ccc(C(=O)Nc2cccc(C(=O)O)c2)cc1S(=O)(=O)N1CCCC1` the “activation (luciferase signal increase)” value was 3.95%.
With `COc1ccc(CC(=O)Nc2cccc(C(=O)Nc3ccccc3C(=O)O)c2)cc1OC` the “activation (luciferase signal increase)” value was 11.8%.
With `CC(C)Oc1ccc(C(=O)Nc2ccc(-c3nc4ccccc4s3)cc2)cc1` the “activation (luciferase signal increase)” value was 8.81%.
For `O=C(Nc1ccccc1C(=O)O)c1cc(S(=O)(=O)Nc2cccc(F)c2)ccc1Cl`, the “activation (luciferase signal increase)” value was -2.5%.
With `O=C(O)c1ccc(NC(=O)c2cc(S(=O)(=O)N3CCCCC3)c(Cl)cc2Cl)cc1` the “activation (luciferase signal increase)” value was 0.522%.
With `COc1cccc(OC)c1C(=O)Nc1cccc(C(=O)Nc2cccc(C(=O)O)c2)c1` the “activation (luciferase signal increase)” value was 5.11%.
`O=C(Nc1ccccc1C(=O)O)c1ccc(NC(=O)C2CCCCC2)cc1` was tested, and the “activation (luciferase signal increase)” value was 1.36%.
For `COc1cc(OC)cc(C(=O)Nc2ccc(-c3nc4ccccc4s3)c(C)c2)c1`, the “activation (luciferase signal increase)” value was 4.63%.
In the case of `Cc1ccc(S(=O)(=O)N2CCN(C(=O)c3ccccc3-c3nc4ccccc4s3)CC2)c(C)c1`, the “activation (luciferase signal increase)” value is reported as 1.64%.
`COc1ccc(-c2cccc(C(=O)Nc3cccc(C(=O)O)c3)c2)cc1` was tested, and the Potency was 12.6 µM (active).
For `Cc1ccc(C(=O)Nc2ccc(C(=O)O)cc2)cc1S(=O)(=O)NCc1ccccc1`, the “activation (luciferase signal increase)” value was 2.78%.
For `O=C(Nc1ccccc1C(=O)O)c1cccc(S(=O)(=O)Nc2ccc(Br)cc2)c1`, the “activation (luciferase signal increase)” value was 4.51%.
`CCOc1ccc2nc(NC(=O)c3ccoc3C)sc2c1` was tested, and the Potency was 0.449 µM (active).
In the case of `CC(C)c1ccc(C(=O)Nc2ccc(-c3nc4ccccc4s3)c(Cl)c2)cc1`, the “activation (luciferase signal increase)” value is reported as 0.822%.
With `CN(C)S(=O)(=O)c1ccc(C(=O)Nc2cccc(C(=O)O)c2)cc1` the “activation (luciferase signal increase)” value was 8.37%.
`O=C(COC(=O)c1ccccc1[N+](=O)[O-])c1ccc2c(c1)OCO2` was tested, and the “activation (luciferase signal increase)” value was 3.99%.
`COc1ccccc1C(=O)Nc1ccc(C(=O)O)cc1` was tested, and the “activation (luciferase signal increase)” value was 6.84%.
`CN(C)c1cccc(C(=O)Nc2ccc(-c3nc4ccccc4s3)cc2)c1` was tested, and the Potency was 1.79 µM (active).
For `COc1ccc2nc(NC(=O)c3cnccn3)sc2c1`, the Potency was 3.56 µM (active).
`CCOc1ccc2nc(NC(=O)c3cccnc3)sc2c1` was tested, and the Potency was 3.56 µM (active).
In the case of `COc1ccc2nc(NC(=O)c3ccco3)sc2c1`, the Potency is reported as 0.634 µM (active).
For `COc1ccc(-c2nc3ccccc3s2)cc1NC(=O)c1ccc(F)cc1`, the “activation (luciferase signal increase)” value was 1.16%.
`Cc1ccc(C(=O)Nc2cccc(C(=O)O)c2)cc1S(=O)(=O)N1CCOCC1` was tested, and the Potency was 11.3 µM (active).
`Oc1ccc(-c2nc3ccccc3s2)c(O)c1` was tested, and the Potency was 12.6 µM (active).
In the case of `O=C(O)c1cccc(NC(=O)c2cccc(S(=O)(=O)Nc3cccc(F)c3)c2)c1`, the “activation (luciferase signal increase)” value is reported as 0.415%.
`O=C(Nc1ccccc1C(=O)O)c1cccc(NC(=O)c2ccccc2Cl)c1` was tested, and the “activation (luciferase signal increase)” value was 5.43%.
With `O=C(O)c1ccc(NC(=O)c2cccc(C(=O)Nc3ccc(C(=O)O)cc3)c2)cc1` the “activation (luciferase signal increase)” value was -0.0974%.
